The campaign covered roughly 360,000 compounds. About 1,200 (0.33%) were called active. The entries come from a sample that favours actives as a whole. Unmarked numbers belong to inactive results.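 Rule for the calls: active = activation above the run's mean compound activation plus 3 SD (cut at about 16% in these data); inactive = the rest.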

Muscarinic acetylcholine receptor M1 (Homo sapiens), sequence (P11229 whole entry, looked up): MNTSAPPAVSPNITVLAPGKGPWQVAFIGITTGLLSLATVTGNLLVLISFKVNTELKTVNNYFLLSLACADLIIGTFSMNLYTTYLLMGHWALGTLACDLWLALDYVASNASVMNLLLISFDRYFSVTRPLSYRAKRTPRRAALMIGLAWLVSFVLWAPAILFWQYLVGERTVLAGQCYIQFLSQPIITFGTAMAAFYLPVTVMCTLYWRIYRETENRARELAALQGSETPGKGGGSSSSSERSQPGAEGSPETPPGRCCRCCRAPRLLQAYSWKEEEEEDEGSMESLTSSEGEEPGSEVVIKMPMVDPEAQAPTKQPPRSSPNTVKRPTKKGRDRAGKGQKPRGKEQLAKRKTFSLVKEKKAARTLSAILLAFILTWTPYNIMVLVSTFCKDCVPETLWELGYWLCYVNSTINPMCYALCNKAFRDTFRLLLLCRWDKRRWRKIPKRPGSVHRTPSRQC

The assay concerns the target Muscarinic acetylcholine receptor M1 (Homo sapiens) (UniProt P11229). Briefly: human M1 muscarinic receptor agonists, primary screen, Fluo-8 calcium fluorescence, CHO-K1 cells, HTS (AID 588814).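 Note: peak over basal fluorescence ratio within a 140 s kinetic read after compound addition.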 As to conditions: CHO-K1 hM1, Fluo-8 calcium fluorescence, agonist mode; at 3 µM; active compounds read high; 0% DMSO, 100% acetylcholine EC100.
On to `CCCC1C(c2ccccc2)C(C#N)(C#N)C2(C#N)CC1(N)NC2=O` (stereo not given), for which the activation is -0.06%. `CCOCCCN1C(=O)C2C(C(=O)Nc3ccc(OCC)cc3)C3C=CC2(O3)C1C(=O)NC1CCCCC1` (stereo not given): the activation was -6.34%. The value for `Cc1ccc(O)c(NC(=S)NC(=O)COc2ccc(Br)cc2)c1` was 33.4% (active); that for `Cc1nc2ccccc2n1C(=O)N1CCOCC1` was -1.92%. Consider `COCCCNc1nc2c(-c3cccc(C)c3)nnn2c2ccc(Cl)cc12`, for which the activation was -3.36%.

`Cc1cc(=O)oc2c3c(cc(OCC(=O)NCC(O)c4ccccc4)c12)OC(C)(C)CC3` (stereo not given): the activation is 0.12%. Regarding `Cc1sc(NC(=O)C2=COCCO2)c(C#N)c1C`, the activation was -6.11%. For the compound `O=c1[nH]c2ccccc2n1C1CCN(CCOc2ccccc2)CC1`, the activation is 75.4% (active). Regarding `CCOC(=O)C1CCCN(CCSc2ccc(C)cc2)C1` (stereo not given), the activation was -6.73%. The same measure for `CCOC(=O)C1CCCN(Cc2nc(N)nc(Nc3ccc(C)cc3)n2)C1` (stereo not given): 28.3% (active). As to `COCCNc1cc(-c2ccccc2)nc2cc(-c3cccc(F)c3)nn12`, the activation is -4.59%. The value for `COc1ccc(CCNC2=C(Cl)C(=O)N(Cc3ccccc3)C2=O)cc1OC` was -3.94%. The value for `N#C/C(=C/c1ccc(N2CCCCC2)o1)C(=O)NCCc1c[nH]c2ccccc12` was 28.4% (active). As to `CCOc1ccc(NS(=O)(=O)c2ccc(C(=O)NC3CCN(Cc4ccccc4)CC3)cc2)cc1`, the activation is -4.76%. The value for `O=C(NC(c1ccc(-c2ccccc2)cc1)c1cnccn1)C1CCN(CCOc2ccc(Cl)cc2Cl)CC1` (stereo not given) was -1.39%; that for `Cc1cc(C)c(/C=C2\C(=O)Nc3ccccc32)[nH]1` was 26.4% (active).

Take `O=C(CC1SCCNC1=O)Nc1ccc(Cl)cc1` (stereo not given): the activation is -4.53%. As to `Cc1ccc(/C=C/C(=O)OCC(=O)NCc2ccc(Cl)cc2)o1`, the activation was -3.98%. Regarding `COC(=O)c1cc(C(=O)NC(C)C2CC3CCC2C3)cc([N+](=O)[O-])c1` (stereo not given), the activation was -7.37%.

With `CC(=NNC(=O)c1ccncc1)c1ccc(Cl)c(Cl)c1`, the activation was -2.06%. Regarding `COc1ccc(C2/C(=C(/O)c3ccc4c(c3)CC(C)O4)C(=O)C(=O)N2Cc2ccncc2)cc1` (stereo not given), the activation was -3.47%. As to `Fc1ccccc1COc1ccccc1CNCc1ccncc1`, the activation is -7.35%. On to `Cc1ccc(-n2nc(C)c(/C=N/NC(=O)c3cccs3)c2Cl)cc1`, for which the activation was 16.7% (active).

For the compound `COc1ccccc1N1CCN(C(=O)c2cn(-c3ccccc3)nc2-c2cccnc2)CC1`, the activation was 0.62%. For `COc1cc(OC)cc(C(=O)NCC(=O)OCC(=O)NC(C)CCc2ccccc2)c1` (stereo not given), the activation was -5.47%.

As for `Cc1cc(NC(=O)CSc2nc3c(cc2C#N)CCCCC3)no1`, the activation was -4.15%. Take `CCOc1ccc(C(=O)NC(C(=O)NCc2ccccn2)C(C)C)cc1` (stereo not given): the activation is -5.01%.

Consider `CCCc1nc2c(c(=O)c3ccccc3n2C)c(=O)n1C1CCCCCC1`, for which the activation was 55.4% (active). For `Cc1cc(O)ccc1-c1cc(C(=O)NCc2cc(C(F)(F)F)cc(C(F)(F)F)c2)[nH]n1`, the activation was 16.9% (active). Consider `O=C(Nc1cccc2c1CCCC2)C1CCN(C(=O)NC2CCCCC2)CC1`, for which the activation was -2.08%. As for `O=C1CCN(CCCc2ccccc2)CCN1CCO`, the activation was -5.68%. In the case of `CCOc1ccc(NC(=O)CC(Cc2ccc(Cl)cc2)C(=O)O)cc1` (stereo not given), the activation is -7.97%.

For `COc1cc(OC)c(N2CC(C(=O)Nc3cc(Cl)ccc3N3CCOCC3)CC2=O)cc1Cl` (stereo not given), the activation was -5.02%. As to `COc1ccc(CCNc2ncnc3nc[nH]c23)cc1OC`, the activation was 3.98%.

`COc1ccccc1S(=O)(=O)c1c(C)cc(C)[nH]c1=O`: the activation was -1.5%.

As to `CCCCN1CC(COCc2ccccc2)OCCS1(=O)=O` (stereo not given), the activation was -4.53%. Turning to `O=C(N/N=C1\CCSC1)c1cc(Cl)ccc1O`, the activation was -0.13%. In the case of `O=C(c1ccc(CS(=O)(=O)c2ccccc2)o1)N1CCN(c2ccccc2)CC1`, the activation is -1.41%. The same measure for `CC(=O)OC(C)C[N+](C)(C)C` (stereo not given): 115% (active); for `COc1ccc(C2(C)NC(=O)N(CC(=O)c3ccc4c(c3)OCO4)C2=O)cc1` (stereo not given): 10.2%; for `Cc1cc(N/C=C\C(=O)c2ccc(Cl)c(Cl)c2)no1`: -3.12%. Regarding `N#CC1(NC(=O)COC(=O)CCN=C2NS(=O)(=O)c3ccccc32)CCCCC1`, the activation is -0.14%.

With `O=C1CCN(CCc2ccccc2)CCN1CCOc1ccccc1`, the activation was -5.27%. For the compound `c1ccc2c(c1)OCC(CNc1ncnc3nc[nH]c13)O2` (stereo not given), the activation was 134% (active). `O=C(NCCCN1CCCC1=O)C(=O)NCC1OCCN1S(=O)(=O)c1ccc(Br)cc1` (stereo not given): the activation is -4.08%.

For `Nc1ncnc2c1ncn2[C@@H]1O[C@H](C(=O)NS(=O)(=O)c2c(Cl)nc3sccn23)[C@@H](O)[C@H]1O`, the activation is -1%. Regarding `CC(C)(CNC(=O)Cc1ccc(Cl)cc1Cl)N1CCOCC1`, the activation is -10.7%.

Consider `Cc1ccc(S(=O)(=O)N(Cc2ccc(Cl)cc2)c2ccccc2C(=O)NCc2cccnc2)cc1`, for which the activation was -7.63%. Regarding `Cn1nccc1NC(=O)CC(CC(=O)O)c1ccccc1` (stereo not given), the activation is 0.28%.

On to `COCCNC(=O)C1CCCN(Cc2ccccc2Cl)CC1` (stereo not given), for which the activation is -7.52%. On to `CC(C)c1ccc(NC(=O)Cn2ncc3ccccc32)cc1`, for which the activation was -2.42%. The value for `CC1(c2ccc(Cl)cc2)NC(=O)N(CC(=O)c2ccc3c(c2)OCO3)C1=O` (stereo not given) was 20.6% (active). On to `CCCN(C(=O)c1nc2nccc(C)n2n1)c1c(N)n(Cc2ccccc2)c(=O)[nH]c1=O`, for which the activation was -3.03%. Take `CC(=O)Oc1ccc(Cn2c(C)c(C(=O)NCc3ccc(C#N)cc3)sc2=O)cc1`: the activation is 33% (active). `COc1ccc(C(=O)NC(=S)NNC(=O)CCc2ccccc2)cc1`: the activation is 34.7% (active). Turning to `CC(C[N+](C)(C)C)OC(N)=O` (stereo not given), the activation was 87.5% (active). The value for `CCc1nc2ccc(C(=O)N(C)CCN(C)C)cn2c1N(CC)CCOC` was -6.84%. As for `Cc1noc(C)c1C(=O)NCC1COc2ccccc2O1` (stereo not given), the activation is -2.12%. Turning to `CCCc1ccc(OCC(=O)NNC(=S)NC(=O)c2ccco2)cc1`, the activation was 4.47%. The same measure for `CCc1ccc(-c2cc3c(=O)n(CC(=O)NCCCN4CCN(Cc5ccccc5)CC4)nc(C)n3n2)cc1`: 0.73%; for `CCC(=O)c1ccc(OCC(=O)OCC(=O)N2CCc3ccccc3C2)cc1`: -1.8%. The value for `COc1cc(/C=C2/SC(=S)N(Cc3ccccc3)C2=O)cc(OC)c1O` was 24.3% (active).

In the case of `Cc1ccc(Cn2c(C)c(C(=O)NCc3ccccc3C(F)(F)F)sc2=O)cc1`, the activation was -6.02%. `COc1ccc(OC)c(NC(=O)c2cc(-c3cc(F)ccc3OCC3CCCO3)n[nH]2)c1` (stereo not given): the activation is -6.22%. The same measure for `CN(CC(=O)NCCc1ccc(S(N)(=O)=O)cc1)CC(=O)Nc1ccc(Cl)cc1`: -1.41%; for `CCOc1c(N2CCCCC2)c(=O)c1=O`: -7.26%. The same measure for `CN1C(=O)c2cccc3c(N)ccc(c23)C1=O`: 118% (active); for `Cc1[nH]c2ccccc2c1C(=O)COC(=O)c1c(-c2ccccc2)noc1C`: -5.12%. For the compound `COc1ccc(C(c2nnnn2C2CCCC2)N2CCN(C/C=C/c3ccccc3)CC2)cc1` (stereo not given), the activation is -7.67%. Consider `COC(=O)c1ccc(CN2CCCC(C(=O)Nc3cccc(-n4cnnn4)c3)C2)cc1` (stereo not given), for which the activation is 37.4% (active).

On to `COc1ccc(C(C#N)=C2C=CC(=NO)c3ccccc32)cc1`, for which the activation is -8%.

As for `Cc1ccc(NS(=O)(=O)c2cc3c(cc2C)NC(=O)CO3)cc1`, the activation was 1.51%. In the case of `Nc1ncnc2c1ncn2[C@@H]1O[C@H](CNC(=O)[C@H](N)Cc2cccnc2)[C@@H](O)[C@H]1O`, the activation is -1.79%. The value for `Cc1ccc(SCC(=O)Nc2nncs2)cc1` was 0.6%. The value for `Nc1ccc2nc3c(=O)[nH]c(=S)[nH]c3nc2c1` was 18.4% (active); that for `O=C(Cn1cnc2ccccc2c1=O)NCC1COc2ccccc2O1` (stereo not given) was -0.06%; that for `CC1(C)CCc2nc(SCc3ccccc3)c(C#N)cc2C1` was -1.01%. `CC(C)N(C(=O)Cn1cc(SCC(=O)N2CCCC2)c2ccccc21)C(C)C`: the activation is -6.14%.

For the compound `C[C@H]1CN([C@@H](C)CO)C(=O)c2cc(C3=CCCCC3)cnc2O[C@@H]1CN(C)C(=O)Cc1ccccc1`, the activation is -6.56%. In the case of `CCCCNC(=O)CCn1c(=O)c2ccccc2n(Cc2cc(C)ccc2C)c1=O`, the activation was -4.41%. For the compound `O=C(CSc1nnc2c(n1)[nH]c1ccccc12)NC1CCCCC1`, the activation was -3.41%. The same measure for `CC(C)CNC(=O)C1CCCN(S(=O)(=O)c2ccc(-n3cnnn3)cc2)C1` (stereo not given): -2.97%. In the case of `COc1cccc(NC(=O)N(C)C[C@@H]2Oc3ncc(Br)cc3C(=O)N([C@@H](C)CO)C[C@H]2C)c1`, the activation was -2.37%. The same measure for `CCOc1ccc(Cn2nnc(C(=O)Nc3ccc(OC)cc3OC)c2N)cc1`: 17.4% (active); for `O=C(CNc1cccc(S(=O)(=O)N2CCCCC2)c1)Nc1ccccc1F`: 2.04%. The value for `O=C(OCCN=C1NS(=O)(=O)c2ccccc21)c1cccc([N+](=O)[O-])c1` was -1.9%; that for `CC(C)C[C@H]1CN=C(Nc2ccccc2)N1CC1CCCCC1` was -8.04%; that for `Cc1ccc(S(=O)(=O)N(CC(=O)Nc2cccnc2)c2ccc(Br)cc2)cc1` was -0.74%. In the case of `COc1cc(OC)cc(C(=O)NC(C(=O)N2CCC2)C(C)C)c1` (stereo not given), the activation was -2.4%.

`COc1ccc(Nc2nc(N)nc(CSC(=S)N3CCC(C)CC3)n2)cc1`: the activation was -4.28%.

(Values after PubChem BioAssay AID588814 (The Scripps Research Institute Molecular Screening Center, 2011).)
